Reference: PubChem BioAssay (NCATS)
Inconclusive results are not listed. Where a call stands in place of a potency, no number is given. The source made the active and inactive calls. Calls come from the whole dose curve; as a rule, active = well fitted curve in the direction sought with a large enough effect; inconclusive = small, poorly fitted or top-dose-only effect, or another doubt; inactive = no such curve, though single readings can be large; an effect the other way counts as inactive or inconclusive. Peptide text beside a SMILES is read from it.

Columns and labels:
[1] = Cell Viability - LYMP2-003 (AID 965); conditions: LYMP2-003 lymphoblastoid cell viability; series mostly up to 92.2 µM;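 note: cells exposed to compounds for 24 h before reading; nearly all actives have a fitted effect of over 50% in size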
Procedure, shortened: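 CellTiter-Glo luminescence quantified ATP loss after 24 h compound treatment of LYMP2-003 lymphoblastoid cells at 37 C. Titration series were fitted with the standard Hill equation to give AC50.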

[2] = Cell Viability - LYMP2-004 (AID 966); conditions: LYMP2-004 lymphoblastoid cell viability, qHTS; series mostly up to 92.2 µM; note: nearly all actives have a fitted effect of over 65% in size
Procedure, shortened: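 Acute toxicity is scored as a concentration-dependent drop in intracellular ATP, quantified by luciferase luminescence, in human lymphoblastoid cells exposed to compound for 24 hr. AC50 derives from Hill-equation modelling.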

[3] = Cell Viability - LYMP2-005 (AID 967); conditions: LYMP2-005 lymphoblastoid cell viability; series mostly up to 92.2 µM
Procedure, shortened: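 LYMP2-005 human lymphoblastoid cells (2500/well) were treated with compounds for 24 h at 37 C. Intracellular ATP was then measured by CellTiter-Glo luminescence after 30 min at room temperature. AC50 values came from Hill-equation fits of qHTS concentration-response data.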

[4] = Cell Viability - LYMP2-009 (AID 968); conditions: LYMP2-009 lymphoblastoid cell viability; series mostly up to 92.2 µM; note: nearly all actives have a fitted effect of over 55% in size
[5] = Cell Viability - LYMP2-011 (AID 969); conditions: LYMP2-011 lymphoblastoid cells viability; series mostly up to 92.2 µM; note: nearly all actives have a fitted effect of over 60% in size
Procedure, shortened: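 Acute toxicity is scored as a concentration-dependent drop in intracellular ATP of a human lymphoblastoid line after 24 hr treatment. Values are AC50s modeled with the Hill equation.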

[6] = Cell Viability - LYMP2-013 (AID 970); conditions: LYMP2-013 lymphoblastoid cells viability; series mostly up to 92.2 µM; note: nearly all actives have a fitted effect of over 55% in size
Procedure, shortened: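 Acute toxicity was measured in human lymphoblastoid cells (2500/well) exposed to compound titrations for 24 hr, with ATP luminescence (CellTiter-Glo) as read-out and AC50 fitted by Hill equation.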

[7] = Cell Viability - LYMP2-015 (AID 971); conditions: LYMP2-015 lymphoblastoid cell viability; series mostly up to 92.2 µM; note: nearly all actives have a fitted effect of over 55% in size
Procedure, shortened: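 Acute toxicity was scored as a concentration-dependent drop in intracellular ATP in lymphoblastoid cells after 24 hr compound exposure in complete medium. Detection used CellTiter-Glo luciferase luminescence.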

[8] = Cell Viability - LYMP2-017 (AID 972); conditions: LYMP2-017 lymphoblastoid cell viability; series mostly up to 92.2 µM;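 note: cells exposed to compound for 24 hours at 37 °C; nearly all actives have a fitted effect of over 55% in size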
Procedure, shortened: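 Steps: plate 2500 lymphoblastoid cells per well; incubate 5 hr at 37 C; add compound across a concentration series and incubate 24 hr at 37 C; add CellTiter-Glo and read luminescence after 30 min at room temperature; fit Hill curves for AC50.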

[9] = Cell Viability - LYMP2-019 (AID 973); conditions: LYMP2-019 lymphoblastoid cell line viability; series mostly up to 92.2 µM; note: nearly all actives have a fitted effect of over 55% in size
Procedure, shortened: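 Cells plated at 2500/well and allowed 5 hr at 37 C before compound addition. After 24 hr incubation, CellTiter-Glo reagent was added, plates sat 30 min at room temperature, and luminescence was recorded.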

[10] = Cell Viability - LYMP2-021 (AID 974); conditions: LYMP2-021 lymphoblastoid cells viability; series mostly up to 92.2 µM
Procedure, shortened: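 Concentration-response cytotoxicity in a human lymphoblastoid line: 24 hr treatment at 37 C in complete culture medium, tetraoctylammonium bromide as positive control, luminescent ATP quantitation as viability measure.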
Potency is the fitted concentration of half-maximal effect.

| Structure (SMILES) | Potency [1] | Potency [2] | Potency [3] | Potency [4] | Potency [5] | Potency [6] | Potency [7] | Potency [8] | Potency [9] | Potency [10] |
| --- | --- | --- | --- | --- | --- | --- | --- | --- | --- | --- |
| CS(=O)(=O)OCCCCOS(C)(=O)=O | inactive | inactive | inactive | inactive | inactive | inactive | inactive | inactive | inactive | inactive |
| c1ccc2[nH]c(-c3cscn3)nc2c1 | inactive | inactive | inactive | inactive | inactive | inactive | inactive | inactive | inactive | inactive |
| CC(=O)Nc1ccc(O)cc1 | inactive | inactive | inactive | inactive | inactive | inactive | inactive | inactive | inactive | inactive |
| Cc1cc(O)c2c(c1)C(=O)c1cc(O)cc(O)c1C2=O | inactive | inactive | inactive |  | inactive |  | inactive |  |  |  |
| CCCCC(CC)COC(=O)C(C#N)=C(c1ccccc1)c1ccccc1 (stereo not given) | inactive | inactive | inactive | inactive | inactive | inactive | inactive | inactive | inactive | inactive |
| COc1c2occc2cc2ccc(=O)oc12 | inactive | inactive | inactive | inactive | inactive | inactive | inactive | inactive | inactive | inactive |
| CCc1nc(N)nc(N)c1-c1ccc(Cl)cc1 | inactive | inactive | inactive |  |  | inactive |  | inactive |  |  |
| CCCc1cc(=O)[nH]c(=S)[nH]1 | inactive | inactive | inactive | inactive | inactive | inactive | inactive | inactive | inactive | inactive |
| Cc1ccc(C)c(OCCCC(C)(C)C(=O)O)c1 | inactive | inactive | inactive | inactive | inactive | inactive | inactive | inactive | inactive | inactive |
| Nc1ccc(S(N)(=O)=O)cc1 | inactive | inactive | inactive | inactive | inactive | inactive | inactive | inactive | inactive | inactive |
| CN(C)c1ccc2nc3ccc(=[N+](C)C)cc-3sc2c1 | 3.98 µM (active) | 5.01 µM (active) | 5.01 µM (active) | 5.01 µM (active) | 6.31 µM (active) | 7.94 µM (active) | 3.98 µM (active) | 6.31 µM (active) | 3.16 µM (active) | 7.94 µM (active) |
| COC(=O)[C@H](Cc1ccccc1)NC(=O)[C@@H](N)CC(=O)O (H-Asp-Phe-OMe) | inactive | inactive | inactive | inactive | inactive | inactive | inactive | inactive | inactive | inactive |
| NS(=O)(=O)c1cc(C(=O)O)c(NCc2ccco2)cc1Cl | inactive | inactive | inactive | inactive | inactive | inactive | inactive | inactive | inactive | inactive |
